From PubChem BioAssay (EPA / NIEHS)
Activity calls are given as the source filed them. The calls were made as follows: active = hit-call score of the fitted dose curve at least 0.9, where 1 is the maximum; inactive = score below 0.9.

Assays:
[1] = APR_HepG2_CellCycleArrest_24hr: Apredica 24-hour HepG2 Assay for Cell Cycle Arrest (AID 2282905); details: imaging, actives raise or lower the signal;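 also: cell cycle arrest scored as ratio of 2N to 4N nuclear DNA content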
Summary of the method: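 Compounds at 0.39–200 uM (0.5% DMSO) for 24 h, then fixed and Hoechst 33342 stained. Cell-cycle analysis of nuclear DNA content by high-content imaging, fitted bidirectionally versus DMSO.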

[2] = APR_HepG2_NuclearSize_24hr: Apredica 24-hour HepG2 Assay for Nuclear Size (AID 2282907); details: high-content imaging, actives raise or lower the signal
Summary of the method: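 HepG2 cells exposed 24 h to compounds at 0.39–200 uM (0.5% DMSO), fixed, Hoechst 33342 stained and imaged at 20x; nuclear diameter measured by automated image analysis, fitted bidirectionally against DMSO controls.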

[3] = APR_HepG2_CellLoss_24hr: Apredica 24-hour HepG2 Assay for Cell Loss (AID 2282908); details: high-content imaging;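 as to AC50: fit in both directions so a hit may be cell loss or gain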
Summary of the method: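 HepG2 cells exposed 24 hr to 0.39–200 uM compound in duplicate at 0.5% v/v final DMSO. Cells fixed in 3.7% formaldehyde and Hoechst 33342-stained. Cell number came from nuclear imaging at 20x. Bidirectional fit versus DMSO.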

[4] = APR_HepG2_MitoMembPot_24hr: Apredica 24-hour HepG2 Assay for Mitochondrial Membrane Potential (AID 2282911); details: imaging, actives raise or lower the signal
Summary of the method: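 HepG2, 24 hr dosing, 10 concentrations 0.39–200 uM, 0.5% DMSO final. Live-cell MitoTracker Red CMXRos 250 nM 30 min, then 3.7% formaldehyde fix. HCS fluorescence imaging, 20x; bidirectional fit vs DMSO baseline.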

[5] = APR_HepG2_CellCycleArrest_72hr: Apredica 72-hour HepG2 Assay for Cell Cycle Arrest (AID 2282914); details: high-content imaging, actives raise or lower the signal
Summary of the method: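 HepG2, 72 hr exposure, 10-point 0.39–200 uM, duplicate, 0.5% DMSO final. Fix 3.7% formaldehyde 30 min RT, Triton X-100 0.5%, Hoechst 33342 2 ug/mL. ArrayScan 20x, six fields/well; DNA content per nucleus; bidirectional fit vs DMSO.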

[6] = APR_HepG2_CellLoss_72hr: Apredica 72-hour HepG2 Assay for Cell Loss (AID 2282915); details: high-content imaging
Summary of the method: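 HepG2 cells were exposed for 72 hr to compounds at 0.39–200 uM (ten concentrations, duplicate) in 0.5% v/v final DMSO. Nuclei were stained with Hoechst 33342 after 3.7% formaldehyde fixation, imaged at 20x, and counted; fits bidirectional versus DMSO.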

[7] = APR_HepG2_P-H2AX_72hr: Apredica 72-hour HepG2 Assay for H2AX Phosphorylation (AID 2282916); details: imaging, actives raise or lower the signal;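 also: phospho-histone H2A.x immunostain intensity per cell marking DNA damage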
Summary of the method: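 HepG2 cells treated 72 h at 0.39–200 uM, 0.5% DMSO final, duplicates. Formaldehyde-fixed, Triton-permeabilised, immunostained for phospho-H2A.x with Hoechst; fluorescence imaged at 20x, bidirectional fit versus DMSO.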

[8] = APR_HepG2_MitoMembPot_72hr: Apredica 72-hour HepG2 Assay for Mitochondrial Membrane Potential (AID 2282917); details: imaging, actives raise or lower the signal
Summary of the method: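 HepG2 cells exposed 72 h to compounds at 0.39–200 uM (0.5% v/v DMSO, duplicates); MitoTracker Red CMXRos 250 nM loaded 30 min before 3.7% formaldehyde fixation, imaged by HCS fluorescence. Bidirectional fit versus DMSO.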

[9] = APR_HepG2_MitoticArrest_72hr: Apredica 72-hour HepG2 Assay for Mitotic Arrest (AID 2282918); details: high-content imaging, actives raise or lower the signal
Summary of the method: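 HepG2, 72 hr exposure, 0.39–200 uM in duplicate, 0.5% v/v DMSO final. Formaldehyde-fixed, Triton-permeabilized, anti-phospho-histone H3/FITC plus Hoechst. ArrayScan imaging at 20x; curves fit bidirectionally against DMSO baseline.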

[10] = APR_HepG2_p53Act_24hr: Apredica 24-hour HepG2 Assay for p53 Activation (AID 2282913); details: high-content imaging, actives raise or lower the signal;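 also: p53 protein immunofluorescence averaged per cell in HepG2 with Hoechst nuclei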
Summary of the method: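 Read-out: Cy5 immunofluorescence for p53 in fixed, permeabilized HepG2, imaged by HCS with Hoechst-defined nuclei. Dosing was 24 hr at 0.39–200 uM in 0.5% DMSO. Curves were fitted bidirectionally relative to DMSO.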

Row | SMILES | outcome [1] | outcome [2] | outcome [3] | outcome [4] | outcome [5] | outcome [6] | outcome [7] | outcome [8] | outcome [9] | AC50 [4] | AC50 [1] | AC50 [3] | AC50 [5] | AC50 [6] | AC50 [7] | AC50 [9] | outcome [10]
1 | CC(C)O.CC(C)O.OCCN(CCO)CCO.OCCN(CCO)CCO.[Ti] | inactive | inactive | inactive | inactive | inactive | inactive | inactive | inactive | inactive |  |  |  |  |  |  |  | 
2 | Clc1cccc(Cl)c1 | inactive | inactive | inactive | inactive | inactive | inactive | inactive | inactive | inactive |  |  |  |  |  |  |  | 
3 | O=C(N[C@H]1CN2CCC1CC2)c1ccc2c(c1)OCCO2 | inactive | inactive | inactive | inactive | inactive | inactive | inactive | inactive | inactive |  |  |  |  |  |  |  | 
4 | Clc1cccc(Cl)c1Cl | inactive | inactive | inactive | inactive | inactive | inactive | inactive | inactive | inactive |  |  |  |  |  |  |  | 
5 | COc1ccccc1N | inactive | inactive | inactive |  | inactive | inactive | inactive |  |  | 29.3 µM (active) |  |  |  |  |  |  | 
6 | CCCCCCCCCCCCc1cccc(S(=O)(=O)O)c1 | inactive | inactive | inactive | inactive | inactive | inactive | inactive | inactive | inactive |  |  |  |  |  |  |  | 
7 | CN(C)C(=S)S |  | inactive |  | inactive |  |  |  | inactive |  |  | 19.8 µM (active) | 0.183 µM (active) | 0.0391 µM (active) | 0.238 µM (active) | 0.242 µM (active) | 0.125 µM (active) | 
8 | N#Cc1cccnc1 | inactive | inactive | inactive | inactive | inactive | inactive | inactive | inactive | inactive |  |  |  |  |  |  |  | 
9 | OCCN(CCO)CCO | inactive | inactive | inactive | inactive | inactive | inactive | inactive | inactive | inactive |  |  |  |  |  |  |  | 
10 | CC(C)(C)c1ccccc1O | inactive | inactive | inactive | inactive | inactive | inactive | inactive | inactive | inactive |  |  |  |  |  |  |  | 
11 | Cc1cc(C)cc(C)c1 | inactive | inactive | inactive | inactive | inactive | inactive | inactive | inactive | inactive |  |  |  |  |  |  |  | 
12 | Oc1cc(Cl)c(Cl)cc1Cl |  | inactive |  | inactive | inactive |  |  | inactive |  |  | 35.7 µM (active) | 27.7 µM (active) |  | 44.6 µM (active) | 42.4 µM (active) | 29.5 µM (active) | 
13 | O=C(O)C1(c2ccc3c(c2)OC[C@H](Cc2ccc(-c4ccccc4)cc2)[C@H]3O)CCCC1 | inactive | inactive | inactive |  |  |  |  | inactive |  | 105 µM (active) |  |  | 118 µM (active) | 86.9 µM (active) | 106 µM (active) | 105 µM (active) | 
14 | Oc1c(Cl)cc(Cl)cc1Cl |  |  | inactive | inactive |  | inactive | inactive | inactive |  |  |  |  |  |  |  | 50 µM (active) | inactive
